Assay outcomes from PubChem.
KB-3-1 tox: qHTS assay for MDR1-selective chemotherapeutics: Primary screen using the parental adenocarcinoma cell KB-3-1; 1.4% of 400,000 active; KB-3-1 viability, CellTiter-Glo ATP luminescence, 72 h; AID 1347075, 2019; Potency, µM (series often up to 46.1 µM), hits mostly cytotoxic; further: potency means the concentration at half of the fitted maximal effect; on the % scale 0 is the no-effect control and ±100 the full control effect; nearly all actives have a fitted effect of over 60% in size
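Here the drug-naive KB-3-1 line serves as comparator for MDR sub-line selectivity; cells received compound titrations, 72 h at 37 °C, then CellTiter-Glo readout.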
KB-V1 cytotox: qHTS assay for MDR1-selective chemotherapeutics: Primary screen using the drug-selected MDR subline cells KB-V1; KB-V1 MDR cells viability, CellTiter-Glo, 72 h; Potency, µM (doses to about 46.1 µM), usual class: cytotoxic; 3.4% of 400,000 active; further: potency means the concentration at half of the fitted maximal effect; on the % scale 0 is the no-effect control and ±100 the full control effect; nearly all actives have a fitted effect of over 60% in size
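KB-V1 MDR subline cells in DMEM (phenol-red free, 10% FBS) exposed to compounds in qHTS concentration series for 72 h at 37 degrees C. Viability read by CellTiter-Glo luminescence; concentration-effect curves fitted after normalization and correction.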
Giardia killer: Small Molecules that selectively kill Giardia lamblia: qHTS. Giardia lamblia trophozoite viability. activity change, % at 7.66 µM, hits read low. 0.15% of 340,000 active; in the data active means activity change below about -80%; inconclusive means between about -30% and that limit;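 further: parasites exposed to compound for two days anaerobically before the ATP read; on the % scale 0 is the no-effect control and ±100 the full control effect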
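Killing of trophozoites was scored by loss of ATP luminescence after a 48 hrs anaerobic exposure to compounds at 37 deg C, using 100 cells per well.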
SW480 rerep: A quantitative high throughput screen for small molecules that induce DNA re-replication in SW480 colon adenocarcinoma cells; SW480 DNA re-replication, Hoechst DNA content imaging, 48 h; Potency, µM (series often up to 46.1 µM), without a hit: at the top dose re-replication activation, usual class: activators; 1.8% of 340,000 active; AID 624297, 2012; further: potency means the concentration at half of the fitted maximal effect; % of control where 0% means no effect; nearly all actives have a fitted effect of over 55% in size
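DNA re-replication was detected as more nuclei of elevated Hoechst intensity after 48 hr exposure to compound (23 nL pinned per well of 250 cells).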
MCF10A rereplic: A quantitative high throughput screen for small molecules that induce DNA re-replication in MCF 10a normal breast cells; MCF 10A DNA re-replication, Hoechst nuclear intensity, 48 h; Potency, µM (series often up to 46.1 µM), for inactives: at the highest dose activity, positive = re-replication, most hits filed as activators; 2.9% of 350,000 active; AID 624296, 2012; further: potency means the concentration at half of the fitted maximal effect; % of control where 0% means no effect; nearly all actives have a fitted effect of over 50% in size
ASM inhibitor: Inhibitors of Secretory Acid Sphingomyelinase (S-ASM): qHTS; Sphingomyelin phosphodiesterase (Homo sapiens), P17405; placental ASM, HMU-PC fluorogenic substrate, 60 min; Potency, µM (series often up to 57.5 µM), for the others: top-dose activity change, negative = inhibition, usual class: inhibitors; 0.006% of 340,000 active; AID 504937, 2011; further: potency means the concentration at half of the fitted maximal effect
Target sequence (P17405 47-631 limits assumed): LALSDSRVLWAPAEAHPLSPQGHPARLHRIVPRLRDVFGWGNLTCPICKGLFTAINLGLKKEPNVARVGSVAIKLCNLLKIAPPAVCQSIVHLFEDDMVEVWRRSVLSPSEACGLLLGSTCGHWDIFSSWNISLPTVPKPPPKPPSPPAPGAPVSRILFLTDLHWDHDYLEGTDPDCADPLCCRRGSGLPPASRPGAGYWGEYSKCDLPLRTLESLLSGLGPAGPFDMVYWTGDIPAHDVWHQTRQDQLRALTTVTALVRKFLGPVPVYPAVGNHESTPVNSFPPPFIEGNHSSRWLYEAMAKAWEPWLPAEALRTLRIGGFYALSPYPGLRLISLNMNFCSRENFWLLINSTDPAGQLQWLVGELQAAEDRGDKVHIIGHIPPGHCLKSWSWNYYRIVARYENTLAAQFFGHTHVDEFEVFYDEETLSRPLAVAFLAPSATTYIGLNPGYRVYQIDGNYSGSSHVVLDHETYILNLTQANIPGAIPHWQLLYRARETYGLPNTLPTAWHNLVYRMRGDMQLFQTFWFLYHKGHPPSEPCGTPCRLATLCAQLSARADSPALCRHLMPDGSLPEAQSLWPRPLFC
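Fluorogenic HMU-PC substrate (9 uM final) is turned over by placental ASM in 60 min at 37 C after a 10 min compound preincubation. Reaction ended by alkaline stop (pH 10), with fluorescence read at 386/447 nm.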
Active calls of the source: *; i = inactive; ? = inconclusive; · = no result given; ! = repeats disagree; [ ] = remark or other dose. Most compounds without a hit are left out; they make up all but 6.9% or so of the library. Unless noted, the call rests on the fitted dose curve; in most records, active means well fitted curve in the direction sought with a large enough effect; inconclusive means small, poorly fitted or top-dose-only effect, or another doubt; inactive means no such curve, though single readings can be large; an effect the other way counts as inactive or inconclusive.

SMILES	KB-3-1 tox	KB-V1 cytotox	Giardia killer	SW480 rerep	MCF10A rereplic	ASM inhibitor
COc1ccccc1OCc1nnc(SCC(=O)Nc2nnc(C3CC3)s2)n1C	i	i	-19	5%	-5%	11%
COc1ccc(NC(=O)CSc2nnc(-c3ccccn3)n2N)cc1Cl	i	16µM*	8	-6%	2%	2%
COc1ccccc1N1CCN(C(=O)c2oc3ccccc3c2C)CC1	i	i	40	15µM*	?	2%
Cc1nn(-c2ccccc2)c2nc(=O)n(-c3ccccc3)cc12	i	i	0	-12%	0%[9.22 µM]	-1%
Cc1cccc(N2CCN(C(=O)CCNC(=O)Cn3ccc4ccccc4c3=O)CC2)c1C	i	21µM*	14	2%	1%	-1%
COCc1c(C(=O)N2CCN(c3ccccc3C)CC2)oc2ccccc12	i	21µM*	-8	2%	17%	0%
O=[N+]([O-])c1cccnc1S(=O)(=O)c1ccccc1	?	?	-1	9.2µM*	2.9µM*	-1%
C=CCn1c(CCNC(=O)c2cccs2)nnc1SCC(=O)c1cccc([N+](=O)[O-])c1	i	i	-2	?	?	0%
Cc1cn([C@H]2C[C@H](O)[C@@H](CNC(=O)[C@H](N)C3CC3)O2)c(=O)[nH]c1=O	i	i	·	·	·	·
CC(C)c1ccccc1NC(=O)C(Cc1c[nH]c2ccccc12)NC(=O)OC(C)(C)C (configuration not stated)	i	i	·	·	·	·
COC(=O)c1sccc1NC(=O)c1c(C)c(-c2cccc(Cl)c2)nc2ccccc12	i	10µM*	-21	12%	13%	-1%
CS(=O)(=O)N1N=C(c2ccc(Br)cc2)CC1c1ccc2c(c1)OCO2 (configuration not stated)	i	16µM*	23	1%	22%	-17%
CCC1OC(=O)C[C@@H](O)[C@H](C)[C@@H](OC2OC(C)CC(N(C)C)C2O)[C@@H](CC=O)C[C@@H](C)C(=O)/C=C/[C@]2(C)OC2C1C (some centres not stated)	·	·	·	?	17%	·
O=C(NCc1cccc(Br)c1)c1cccn1-c1nnc(N2CCCCC2)s1	i	i	·	·	·	·
COc1ccc(S(=O)(=O)NCC2CCCN(Cc3cccnc3)C2)cc1 (configuration not stated)	i	i	18	-15%	1µM*	1%
O=C(CSc1ncccn1)Nc1ncc(C(F)(F)F)cc1Cl	i	i	14	-61%	2.1µM*	18%
COc1ccc(/C=N/NC(=O)c2ccn[nH]2)cc1COc1ccc(Cl)cc1Cl	i	i	0	?	12µM*	-27%
Cn1ncc(N=Cc2ccccc2)c1C(N)=O	i	?	-7	-1%	1%	0%
O=C(N/N=C/c1sc(=O)[nH]c1-[n+]1ccc2ccccc2c1)c1ccccc1[O-]	8.2µM*	?	4	140%	5%	19%
Cc1ccc(/C=N/NC(=O)c2ccc(Br)o2)s1	i	i	-17	?	7%	0%
Fc1ccc(-c2nc3c(Cl)cc(C(F)(F)F)cn3c2Cc2cccc(Cl)c2)cc1	23µM*	i	·	·	·	·
CCNC(=O)C1(C)CCN(C(=O)c2cccc(C(F)(F)F)c2)C1 (configuration not stated)	i	i	·	·	·	·
CN(CC(=O)Nc1ccc(Cl)cc1)c1ccc(S(=O)(=O)N2CCCCC2)cc1[N+](=O)[O-]	?	16µM*	-3	-4%	-5%	-17%
c1ccc2c(c1)CCN(c1nc3cc4c(cc3s1)OCCO4)C2	?	?	?	4%	15µM*	29%
O=S(=O)(Nc1cccc(-c2ccc(N3CCOCC3)nn2)c1)c1ccc(F)c(C(F)(F)F)c1	i	?	·	·	·	·
SMILES	KB-3-1 tox	KB-V1 cytotox	Giardia killer	SW480 rerep	MCF10A rereplic	ASM inhibitor
O=C(c1ccc(F)cc1F)N1CCN(S(=O)(=O)c2ccc3c(c2)OCCO3)CC1	?	16µM*	23	4%	5%	3%
Cc1ccc(CCNC(=O)c2ccc(NC(=O)N3CCSc4ccccc43)cc2)cc1	i	i	·	·	·	·
CC(C)NC(=O)c1ccc(CSc2nc3ccncc3n2Cc2cccc(F)c2)cc1	i	i	·	·	·	·
COc1cc2ccccc2cc1C(=O)N1CCCC(C(F)(F)F)C1 (configuration not stated)	i	15µM*	2	-6%	-4%	2%
COc1ccc(-c2c3c(=O)n(C)c(=O)n(C)c3c3n2-c2ccccc2NC3c2ccc(O)cc2O)cc1 (configuration not stated)	?	i	·	·	·	·
Cc1nc(SC(C)C(=O)NCC2CCCO2)c2cc(-c3ccccc3)sc2n1 (configuration not stated)	?	?	0	?	12µM*	-3%
OC1(c2ccccc2)CCN(Cc2ccccc2)C2CCCCC21 (configuration not stated)	i	23µM*	10	-35%	11%	0%
COc1ccc(CCNC(=O)CSc2ccc3ccccc3c2)cc1OC	i	23µM*	-9	-3%	5%	1%
Cc1ccc(OC(C)C(=O)Nc2ccc(F)cc2)c([N+](=O)[O-])n1 (configuration not stated)	i	i	?	-2%	-2%	3%
CCCCC(O)(c1ccccc1)C(CN1CCOCC1)c1ccccc1 (configuration not stated)	i	i	7	-2%	-9%	1%
Cc1cccc2cc3c(N)c(C(=O)N4CCc5ccccc54)sc3nc12	?	9.2µM*	5	?	?	-17%
O=C(N/N=C\c1cccc(Cl)c1)c1n[nH]c2c1CCCC2	i	i	-2	-8%	?	-1%
COc1ccccc1C=NN=C(NN=Cc1ccccc1OC)NN=Cc1ccccc1OC	?	21µM*	-11	?	26%	-17%
CCOc1ccccc1N(CC)C(=O)Cn1ncc2c1-c1ccccc1OC2	i	i	·	·	·	·
COC(=O)c1cn(C(=O)c2ccc(C)cc2)c2ccccc12	i	i	-1	7.3µM*	4%	-3%
Cc1ccc2nc(C)c3c(c2c1)N(c1ccc(F)cc1)CC3	?	?	-9	-8%	18µM*	428%
